Reference: PubChem BioAssay (NCATS)
Inconclusive results are not listed. Activity calls are given as the source filed them. Unless noted, calls come from the whole dose curve; as a rule, active = well fitted curve in the direction sought with a large enough effect; inconclusive = small, poorly fitted or top-dose-only effect, or another doubt; inactive = no such curve, though single readings can be large; an effect the other way counts as inactive or inconclusive.

Columns and labels:
[1] = AP1 Signaling Pathway (AID 357; active = well fitted curve in either direction with a large enough effect, not every such curve was filed as active;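 note: ME-180 reporter cells stimulated with EGF at its EC50 level; % is set by controls: 0 for no effect and ±100 for the full control effect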); details: ME-180 AP-1-bla reporter, EGF-induced, beta-lactamase ratio, 5 h; at 17.2 µM (top of the series) unless noted
Procedure, shortened: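 Beta-lactamase reporter under AP-1 response element, ME-180 background. Stimulus: EC50 EGF. Compound exposure 5 h, 37 °C. Detection: CCF4, 2.5 h RT, 460/530 nm. Values: AC50 from titration.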

[2] = Stat Signaling Pathway (AID 446; active = well fitted curve in either direction with a large enough effect, not every such curve was filed as active;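 note: ME-180 cervical cancer cells given 40 pM IL-6 alongside compound; SIE-controlled beta-lactamase reporter measured as 460/530 nm FRET emission ratio; % is set by controls: 0 for no effect and ±100 for the full control effect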)
Procedure, shortened: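 FRET read-out (405 nm excitation, 460/530 nm emission) of a beta-lactamase reporter under a STAT-inducible element in ME-180 cervical carcinoma cells. Cells with compound receive 40 pM IL-6 for 5 h. Values are normalised to AC90 stimulation and AC90 JAK-inhibitor controls.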

[3] = target: Glucocorticoid receptor (Homo sapiens) (UniProt P04150); assay: GR-GFP Redistribution (AID 450;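 active = compounds whose dose series gives a full or clear partial fitted curve of increased nuclear translocation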; note: potency is the fitted concentration of half-maximal effect); details: U2OS GR-GFP nuclear translocation, laser cytometry, 2 h
Sequence of Glucocorticoid receptor (Homo sapiens) (P04150 whole entry, looked up, the tested form may be a part): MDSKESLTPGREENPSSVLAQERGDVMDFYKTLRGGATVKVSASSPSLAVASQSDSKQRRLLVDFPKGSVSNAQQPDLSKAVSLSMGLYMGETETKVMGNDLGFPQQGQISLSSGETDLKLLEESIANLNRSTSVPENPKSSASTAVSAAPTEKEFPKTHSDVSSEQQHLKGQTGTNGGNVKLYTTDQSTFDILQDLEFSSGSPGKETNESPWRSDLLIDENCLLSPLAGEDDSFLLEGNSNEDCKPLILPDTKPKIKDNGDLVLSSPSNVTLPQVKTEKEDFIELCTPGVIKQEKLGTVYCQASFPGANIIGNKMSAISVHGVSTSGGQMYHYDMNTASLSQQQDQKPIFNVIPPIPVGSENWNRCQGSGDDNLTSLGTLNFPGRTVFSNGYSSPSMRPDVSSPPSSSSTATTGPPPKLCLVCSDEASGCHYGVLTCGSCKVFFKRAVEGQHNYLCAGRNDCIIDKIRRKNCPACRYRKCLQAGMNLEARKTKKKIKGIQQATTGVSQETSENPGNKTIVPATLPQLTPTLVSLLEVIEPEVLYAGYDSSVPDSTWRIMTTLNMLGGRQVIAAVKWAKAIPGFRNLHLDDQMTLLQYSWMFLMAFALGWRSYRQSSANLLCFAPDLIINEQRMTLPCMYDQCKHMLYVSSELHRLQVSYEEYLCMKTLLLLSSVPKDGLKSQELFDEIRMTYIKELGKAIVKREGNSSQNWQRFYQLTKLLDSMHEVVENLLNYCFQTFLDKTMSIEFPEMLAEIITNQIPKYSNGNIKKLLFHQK

[4] = target: Glucocorticoid receptor (Homo sapiens) (UniProt P04150); assay: GR-EFC Redistribution (AID 451; calls by dose curve; note: potency is the fitted concentration of half-maximal effect); details: CHO-K1 GR-EFC translocation, beta-gal luminescence, 2 h
Procedure, shortened: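 Translocation of GR-ED fusion to nuclear EA restores b-gal, read by luminescence after 1 h room-temperature detection. Engineered CHO-K1 biosensor cells, 1,000/well, exposed 2 h at 37 C to titrations up to 46 uM final.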

[5] = target: 3',5'-cyclic-AMP phosphodiesterase 4B (Homo sapiens) (UniProt Q07343); assay: qHTS Assay for Inhibitors of PDE-IV (AID 607; active = well fitted activation curve with a large enough effect in the main read-out, with a control signal flat, not every such curve was filed as active; note: % of control where 0% means no effect)
Sequence of 3',5'-cyclic-AMP phosphodiesterase 4B (Homo sapiens) (Q07343 whole entry, looked up): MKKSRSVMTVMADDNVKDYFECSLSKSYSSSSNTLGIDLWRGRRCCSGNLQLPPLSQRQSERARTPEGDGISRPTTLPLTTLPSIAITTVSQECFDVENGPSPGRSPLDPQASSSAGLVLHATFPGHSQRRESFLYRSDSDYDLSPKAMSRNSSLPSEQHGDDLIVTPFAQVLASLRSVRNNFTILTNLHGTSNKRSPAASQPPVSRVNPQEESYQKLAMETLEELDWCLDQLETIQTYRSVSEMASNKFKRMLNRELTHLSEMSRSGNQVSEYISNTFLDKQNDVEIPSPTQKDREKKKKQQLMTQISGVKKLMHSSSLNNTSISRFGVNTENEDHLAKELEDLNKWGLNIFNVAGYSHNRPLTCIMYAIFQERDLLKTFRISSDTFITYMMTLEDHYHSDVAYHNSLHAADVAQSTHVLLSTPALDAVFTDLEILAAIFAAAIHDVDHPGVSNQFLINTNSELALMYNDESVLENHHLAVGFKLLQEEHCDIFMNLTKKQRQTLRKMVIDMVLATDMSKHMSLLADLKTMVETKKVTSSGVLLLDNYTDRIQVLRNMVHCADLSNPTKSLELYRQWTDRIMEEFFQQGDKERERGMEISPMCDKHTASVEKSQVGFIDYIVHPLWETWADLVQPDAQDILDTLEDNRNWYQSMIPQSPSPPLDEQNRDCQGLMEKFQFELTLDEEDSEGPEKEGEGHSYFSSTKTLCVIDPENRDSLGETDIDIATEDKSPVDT
Procedure, shortened: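 Cell-based read-out of cAMP via a modified cyclic nucleotide-gated channel and membrane potential dye (535/590 nm) in HEK293 cells expressing PDE4 endogenously. Compounds tested up to 22.9 uM final; 100 uM RO 20-1724 reference.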

[6] = target: Cytochrome P450 3A4 (Homo sapiens) (UniProt P08684); assay: qHTS Assay for Activators of Cytochrome P450 3A4 (AID 885); note: nearly all actives have a fitted effect of over 65% in size
Procedure, shortened: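 Luminescent readout of luciferin formed from 25 uM Luciferin-PPXE (KM level) by 20 nM CYP3A4 in 200 mM KPO4, with 60 min NADPH-driven reaction at room temperature after 10 min compound exposure. Ketoconazole (57 uM) defined 100% inhibition.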

[7] = qHTS Assay for Identification of Small Molecule Antagonists for Thrombopoietin (TPO) Signaling Pathway (AID 918); details: TPO-dependent cell signaling reporter, antagonist mode; note: potency is the fitted concentration of half-maximal effect; nearly all actives have a fitted effect of over 60% in size
Procedure, shortened: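 Inhibition read as reduced luciferase luminescence after 24 h at 37 C in IL-3-deprived Ba/F3 cells carrying human TPO receptor and GPIIb-promoter reporter, stimulated with 26 pM TPO (final, its EC50) alongside compound.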

[8] = target: Muscarinic acetylcholine receptor M1 (Rattus norvegicus) (UniProt P08482); assay: qHTS Assay for Antagonists of Acetylcholine Muscarinic M1 Receptor: Measurement of IP-One Response (AID 944); note: nearly all actives have a fitted effect of over 75% in size; note: potency is the fitted concentration of half-maximal effect
Sequence of Muscarinic acetylcholine receptor M1 (Rattus norvegicus) (P08482 whole entry, looked up): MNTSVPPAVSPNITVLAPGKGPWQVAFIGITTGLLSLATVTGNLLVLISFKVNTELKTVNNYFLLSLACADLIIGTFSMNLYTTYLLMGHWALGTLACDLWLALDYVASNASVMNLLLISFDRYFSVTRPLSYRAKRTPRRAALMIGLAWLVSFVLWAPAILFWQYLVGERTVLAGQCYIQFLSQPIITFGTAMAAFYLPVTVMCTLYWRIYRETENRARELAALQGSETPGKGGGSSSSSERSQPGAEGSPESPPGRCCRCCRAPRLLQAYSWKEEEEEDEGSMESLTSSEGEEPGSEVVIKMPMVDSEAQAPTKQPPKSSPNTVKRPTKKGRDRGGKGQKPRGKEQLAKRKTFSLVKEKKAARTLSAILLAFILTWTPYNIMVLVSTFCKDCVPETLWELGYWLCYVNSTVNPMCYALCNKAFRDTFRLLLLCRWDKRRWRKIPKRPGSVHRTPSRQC
Procedure, shortened: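 IP1 accumulation measured via TR-FRET between d2-IP1 and Eu-cryptate anti-IP1 antibody after carbachol (200 nM, EC80) stimulation for 30 min; rat M1-transfected CHO cells received compound 10 min before agonist.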

[9] = target: Pyruvate kinase (Leishmania mexicana) (UniProt Q27686); assay: qHTS Validation Assay for Inhibitors of Leishmania Mexicana Pyruvate Kinase (AID 945);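 note: 0% = DMSO only neutral control wells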
Sequence of Pyruvate kinase (Leishmania mexicana) (Q27686 2-499 E452W): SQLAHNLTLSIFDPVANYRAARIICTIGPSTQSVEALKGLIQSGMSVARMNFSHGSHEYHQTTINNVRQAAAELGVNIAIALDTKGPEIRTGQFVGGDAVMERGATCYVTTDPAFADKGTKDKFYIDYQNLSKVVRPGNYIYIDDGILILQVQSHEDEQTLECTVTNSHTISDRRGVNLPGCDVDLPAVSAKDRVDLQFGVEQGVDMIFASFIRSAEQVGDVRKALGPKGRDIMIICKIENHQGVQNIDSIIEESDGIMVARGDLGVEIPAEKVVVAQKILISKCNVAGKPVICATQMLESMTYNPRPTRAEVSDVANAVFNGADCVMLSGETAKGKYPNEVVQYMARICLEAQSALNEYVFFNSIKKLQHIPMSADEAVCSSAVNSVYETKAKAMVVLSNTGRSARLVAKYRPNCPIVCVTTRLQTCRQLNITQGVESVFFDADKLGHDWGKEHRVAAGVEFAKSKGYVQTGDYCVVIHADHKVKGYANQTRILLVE
Procedure, shortened: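 Read-out: luminescence from PKLight stop/detection reagent, data normalized to DMSO. Reaction: 0.2 nM E451W LmPYK, 0.5 mM PEP, 0.1 mM ADP, pH 7.2, 1 h room temperature.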

[10] = target: Pyruvate kinase PKM (Homo sapiens) (UniProt P14618); assay: qHTS Assay for Activators of Human Muscle Pyruvate Kinase (AID 954; active = well fitted curve in the direction sought with a large enough effect, not every such curve was filed as active;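 note: 0% = uninhibited enzyme and -100% = no enzyme or full thiadiazolimine inhibition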)
Sequence of Pyruvate kinase PKM (Homo sapiens) (P14618 whole entry, looked up): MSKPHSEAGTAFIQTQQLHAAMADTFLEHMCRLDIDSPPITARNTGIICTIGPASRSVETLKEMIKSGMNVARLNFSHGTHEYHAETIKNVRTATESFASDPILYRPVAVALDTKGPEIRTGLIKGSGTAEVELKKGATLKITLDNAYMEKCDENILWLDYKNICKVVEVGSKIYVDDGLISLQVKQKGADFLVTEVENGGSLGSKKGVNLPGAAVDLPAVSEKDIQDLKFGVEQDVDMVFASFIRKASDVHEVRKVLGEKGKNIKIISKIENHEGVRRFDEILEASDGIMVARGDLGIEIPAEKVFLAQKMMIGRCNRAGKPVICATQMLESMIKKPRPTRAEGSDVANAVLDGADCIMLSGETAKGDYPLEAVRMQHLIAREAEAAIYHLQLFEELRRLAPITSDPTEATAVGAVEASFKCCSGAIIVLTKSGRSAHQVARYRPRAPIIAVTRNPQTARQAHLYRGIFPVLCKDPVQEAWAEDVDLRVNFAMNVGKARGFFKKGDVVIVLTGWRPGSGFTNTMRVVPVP
Procedure, shortened: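 ATP production by PKM2 detected via luciferase luminescence after 1 h room-temperature reaction (0.1 nM enzyme, PEP at Km 0.5 mM, ADP 0.1 mM, pH 7.2 imidazole buffer). Inhibition scaled to no-enzyme control; activation referenced to 0.3 nM enzyme wells.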

[11] = target: Alpha-galactosidase A (Homo sapiens) (UniProt P06280); assay: Counterscreen for Glucocerebrosidase Inhibitors: qHTS Assay for Human alpha-Galactosidase at pH 4.5 (AID 992); note: 0% is about no effect
Procedure, shortened: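 Fluorogenic 1536-well qHTS at pH 4.5 (citrate, Tween-20): 2 nM enzyme, 80 uM 4-MU-alpha-galactoside, 20 min room temperature, NaOH/glycine stop. Titration 0.7 nM to 77 uM, data normalized to no-enzyme and full-activity controls, Hill-fitted AC50.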

[12] = target: alpha-glucosidase (Oryza sativa, rice) (UniProt Q653V4); assay: Counterscreen for Glucocerebrosidase Inhibitors: qHTS Assay for Rice alpha-Glucosidase at pH 5.0 (AID 997);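 note: 0% = full activity with enzyme and -100% = basal without enzyme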
Procedure, shortened: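 Endpoint fluorogenic assay at pH 5.0: compounds (0.7 nM to 77 uM) titrated against 4 nM rice enzyme and 400 uM 4-MU-alpha-glucoside for 20 min at room temperature; NaOH/glycine stop, read ex 365/em 440 nm, Hill-fitted AC50.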

[13] = target: Alpha-galactosidase (Coffea arabica) (UniProt Q42656); assay: Counterscreen for Glucocerebrosidase Inhibitors: qHTS Assay for Coffee Bean alpha-Galactosidase at pH 5.9 (AID 998);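 note: plate controls were uninhibited enzyme for no effect and no-enzyme basal signal for full effect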
Sequence of Alpha-galactosidase (Coffea arabica) (Q42656 whole entry, looked up): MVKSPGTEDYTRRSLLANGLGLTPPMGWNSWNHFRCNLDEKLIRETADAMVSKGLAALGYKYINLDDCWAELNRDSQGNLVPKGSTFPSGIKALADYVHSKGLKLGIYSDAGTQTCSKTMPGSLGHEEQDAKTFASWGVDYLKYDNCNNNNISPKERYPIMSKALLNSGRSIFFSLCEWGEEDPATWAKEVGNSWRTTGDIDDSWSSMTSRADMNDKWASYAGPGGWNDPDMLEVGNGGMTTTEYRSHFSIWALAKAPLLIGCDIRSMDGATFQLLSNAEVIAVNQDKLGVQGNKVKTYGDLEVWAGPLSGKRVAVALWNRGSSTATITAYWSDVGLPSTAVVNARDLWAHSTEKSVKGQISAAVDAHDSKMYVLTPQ
Procedure, shortened: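 Fluorogenic 4-MU substrate hydrolysis, 80 uM substrate and 2 nM coffee bean alpha-galactosidase, pH 5.9 citrate buffer, 20 min at room temperature, then NaOH/glycine stop. Titration 0.7 nM–77 uM, normalized to no-enzyme and enzyme controls, AC50 via Hill equation.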

[14] = target: Mitogen-activated protein kinase 10 (Mus musculus) (UniProt Q61831); assay: JNK3 AlphaScreen Assay (AID 530; active = well fitted curve in either direction with a large enough effect, not every such curve was filed as active;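 note: kinase came from lysate of stimulated human HepG2 cells; signal reports phosphorylation of biotinylated GST-cJun 1-79 at Ser73 with 10 µM ATP; % is set by controls: 0 for no effect and ±100 for the full control effect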)
Procedure, shortened: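 qHTS titrations with 15 min compound pre-incubation before adding ATP (10 uM final). Read-out: AlphaScreen of Ser73-phosphorylated biotin-GST-cJun using HepG2 lysate JNK3 activated by IL-1β and TNFα.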

[15] = target: Cytochrome P450 2C9 (Homo sapiens) (UniProt P11712); assay: qHTS Assay for Inhibitors and Substrates of Cytochrome P450 2C9 (AID 883); note: % is set by controls: 0 for no effect and ±100 for the full control effect; nearly all actives have a fitted effect of over 60% in size
Sequence of Cytochrome P450 2C9 (Homo sapiens) (P11712 whole entry, looked up): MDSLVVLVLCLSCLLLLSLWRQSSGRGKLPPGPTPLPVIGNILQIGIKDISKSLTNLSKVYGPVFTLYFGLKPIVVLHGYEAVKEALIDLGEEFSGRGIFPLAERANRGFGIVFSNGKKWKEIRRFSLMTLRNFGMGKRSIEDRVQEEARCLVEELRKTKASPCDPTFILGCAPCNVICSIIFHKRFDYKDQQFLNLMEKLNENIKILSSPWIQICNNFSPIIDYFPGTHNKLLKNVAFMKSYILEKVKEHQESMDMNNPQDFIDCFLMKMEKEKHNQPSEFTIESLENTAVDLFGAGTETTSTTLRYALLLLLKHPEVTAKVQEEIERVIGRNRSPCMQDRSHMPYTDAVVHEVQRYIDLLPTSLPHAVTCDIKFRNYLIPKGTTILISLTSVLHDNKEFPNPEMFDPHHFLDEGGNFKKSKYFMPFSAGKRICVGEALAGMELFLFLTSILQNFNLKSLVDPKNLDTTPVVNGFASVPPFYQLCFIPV
Procedure, shortened: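 Turnover of Luciferin-H (100uM, KM) by 10nM human CYP2C9 was measured over 60 min at 37C with NADPH regeneration; inhibitors and some substrates reduce luminescence. Data normalized to sulphaphenazole 57uM.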

[16] = target: Cytochrome P450 2C19 (Homo sapiens) (UniProt P33261); assay: qHTS Assay for Inhibitors and Substrates of Cytochrome P450 2C19 (AID 899); note: nearly all actives have a fitted effect of over 60% in size; note: potency is the fitted concentration of half-maximal effect
Sequence of Cytochrome P450 2C19 (Homo sapiens) (P33261 whole entry, looked up): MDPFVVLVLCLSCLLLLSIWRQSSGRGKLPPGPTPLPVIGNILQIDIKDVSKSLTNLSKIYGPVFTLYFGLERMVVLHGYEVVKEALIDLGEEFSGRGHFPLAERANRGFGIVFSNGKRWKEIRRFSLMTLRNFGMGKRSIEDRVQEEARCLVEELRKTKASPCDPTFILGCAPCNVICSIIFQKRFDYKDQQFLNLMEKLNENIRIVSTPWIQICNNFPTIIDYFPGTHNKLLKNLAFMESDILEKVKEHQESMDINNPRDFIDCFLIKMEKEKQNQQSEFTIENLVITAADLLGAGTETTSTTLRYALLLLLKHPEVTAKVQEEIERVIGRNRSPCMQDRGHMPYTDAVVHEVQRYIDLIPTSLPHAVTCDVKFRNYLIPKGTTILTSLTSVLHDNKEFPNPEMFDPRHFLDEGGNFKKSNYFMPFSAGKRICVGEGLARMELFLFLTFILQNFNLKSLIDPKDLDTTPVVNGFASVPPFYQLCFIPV
Procedure, shortened: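 Reactions contain 5nM enzyme, 10uM Luciferin-H EGE (KM) and 50mM KPO4; compound preincubates 10 min at 37C, NADPH regeneration starts turnover for 60 min. Luminescence after detection reagent gives activity.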

[17] = target: Cytochrome P450 1A2 (Homo sapiens) (UniProt P05177); assay: p450-cyp1a2 (AID 410; calls by dose curve; note: potency is the fitted concentration of half-maximal effect;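 for activity change, negative = inhibition: -100% = full effect of reference inhibitor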)
Sequence of Cytochrome P450 1A2 (Homo sapiens) (P05177 whole entry, looked up): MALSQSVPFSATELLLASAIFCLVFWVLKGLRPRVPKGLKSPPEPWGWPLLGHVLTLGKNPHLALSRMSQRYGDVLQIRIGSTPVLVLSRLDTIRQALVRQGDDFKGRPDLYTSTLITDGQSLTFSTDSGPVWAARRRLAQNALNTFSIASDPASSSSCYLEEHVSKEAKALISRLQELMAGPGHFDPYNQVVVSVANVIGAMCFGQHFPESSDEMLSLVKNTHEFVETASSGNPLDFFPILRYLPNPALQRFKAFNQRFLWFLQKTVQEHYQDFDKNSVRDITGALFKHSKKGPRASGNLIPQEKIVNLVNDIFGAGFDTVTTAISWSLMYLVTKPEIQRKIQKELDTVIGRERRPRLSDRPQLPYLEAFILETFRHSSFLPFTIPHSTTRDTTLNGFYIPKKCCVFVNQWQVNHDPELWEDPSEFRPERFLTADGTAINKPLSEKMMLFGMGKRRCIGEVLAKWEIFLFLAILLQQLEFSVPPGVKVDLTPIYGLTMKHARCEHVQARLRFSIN
Procedure, shortened: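 Luminescent demethylation readout: Luciferin-ME (100uM, equal to Km) turned over by 20nM CYP1A2 for 60 min at room temperature after NADPH regeneration addition, following 10 min compound preincubation. Normalization used 57 uM furafylline as full inhibition.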

[18] = target: Cytochrome P450 2D6 (Homo sapiens) (UniProt P10635); assay: qHTS Assay for Inhibitors and Substrates of Cytochrome P450 2D6 (AID 891);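 note: luciferin methyl ether substrate demethylated by CYP2D6 with NADPH regeneration; % is set by controls: 0 for no effect and ±100 for the full control effect; nearly all actives have a fitted effect of over 60% in size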
Procedure, shortened: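 Luminescent read-out of luciferin formed by 5 nM human CYP2D6 demethylating 30 uM Luciferin-ME EGE (Km level) over 60 min at room temperature after NADPH regeneration addition. Data normalized to full inhibition by 1.43 uM quinidine.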

[19] = qHTS Assay for Identification of Small Molecule Agonists for Hypoxia Response Element Signaling Pathway (AID 914; active = well fitted activation curve with a large enough effect in the signal ratio, with a control signal flat, not every such curve was filed as active; the % refers to the signal ratio; note: % of control where 0% means no effect); details: ME-180 (cervical carcinoma) HRE-bla reporter, beta-lactamase ratio, CoCl2, 17 h; activation: active compounds read high
Procedure, shortened: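 qHTS titration; ME-180 HRE-bla cells; EC50 CoCl2 co-treatment, 17 h at 37 degrees Celsius; CCF4 dye, ex 405nm, em 460nm and 530nm; %Activity from ratio; AC50.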

[20] = target: Guanine nucleotide-binding protein G(i) subunit alpha-1 (Homo sapiens) (UniProt P63096); assay: qHTS Assay for Inhibitors of RGS12 GoLoco Motif Activity (Green Fluorophore) (AID 879);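 note: 0% = labeled peptide with Gαi1 and full inhibition = labeled peptide alone without protein; negative values mean loss of peptide binding seen as reduced polarization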
Procedure, shortened: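 A drop in FITC polarization marked displacement of the FITC-tagged RGS12 GoLoco peptide (10 nM) from Gαi1 (50 nM). Compounds were incubated 10 min at room temperature in Tris pH 7.5 buffer containing 150 mM NaCl, 0.1 mM GDP and 0.05% NP40; unlabeled peptide titration served as control.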

[21] = qHTS Assay for Identification of Small Molecule Agonists for Thrombopoietin (TPO) Signaling Pathway (AID 917); note: % is set by controls: 0 for no effect and ±100 for the full control effect
Procedure, shortened: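 First, Ba/F3 cells with human TPO receptor were held overnight without IL-3. Next, compounds and TPO (26 pM final) were added. After 24 hrs at 37 C, luciferase detection reagent was added and luminescence measured following 10 min at room temperature.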

[22] = target: Muscarinic acetylcholine receptor M1 (Rattus norvegicus) (UniProt P08482); assay: qHTS Assay for Antagonists of Acetylcholine Muscarinic M1 Receptor: Kinetic Measurement of Intracellular Calcium Response (AID 943); note: potency is the fitted concentration of half-maximal effect; nearly all actives have a fitted effect of over 75% in size
Procedure, shortened: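 Antagonism measured as reduction of carbachol-evoked (EC80, 100 nM final) calcium flux in rat M1-CHO cells after 10 min compound exposure. Fluo-4 signal read kinetically; ratio of maximal to basal fluorescence.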

[23] = target: Alpha-galactosidase (Coffea arabica) (UniProt Q42656); assay: Counterscreen for Glucocerebrosidase Inhibitors: qHTS Assay for Coffee Bean alpha-Galactosidase at pH 4.5 (AID 957);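 note: plate controls were enzyme alone for no effect and no enzyme for full effect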
Procedure, shortened: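 Fluorogenic qHTS at pH 4.5 (citrate buffer with Tween-20): 2 nM enzyme, 80 uM 4-MU-alpha-galactoside substrate, compound titrated 0.7 nM to 77 uM, 20 min room temperature. Glycine/NaOH stop; 4-MU read Ex 365/Em 440; Hill-equation AC50 against no-enzyme and enzyme controls.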

CCCN1CCc2cccc3c2[C@@H]1Cc1ccc(O)c(O)c1-3
active: Potency [7] 12.6 µM
inactive: activity change, negative = inhibition [1] 6.42% [at 38 µM] | outcome [2] | Potency [3] > 46 µM | Potency [4] > 46 µM | outcome [5] | Potency [6] | Potency [8] | Potency [9] | outcome [10] | outcome [11] | outcome [12] | outcome [13]

Cc1c(N=Cc2c(O)n(CCc3ccccc3)c(=O)[nH]c2=O)c(=O)n(-c2ccccc2)n1C
inactive: activity change, negative = inhibition [1] -11.1% | outcome [2] | Potency [3] > 20.6 µM

O=C(CCCN1CCC2(CC1)C(=O)N(CCc1ccc(N=C=S)cc1)CN2c1ccccc1)c1ccc(F)cc1
active: Potency [16] 3.16 µM
inactive: activity change, negative = inhibition [1] -2.99% [at 38 µM] | outcome [2] | Potency [3] > 46 µM | Potency [4] > 46 µM | outcome [14] | outcome [5] | Potency [15]

CCN1C[C@@]2(COC(=O)c3ccccc3N3C(=O)C[C@H](C)C3=O)CC[C@H](OC)[C@@]34[C@@H]5CC6[C@@H](OC)C[C@@](O)([C@H]5[C@H]6OC)C(O)([C@@H]13)[C@@H](OC)[C@H]24
inactive: Potency [17] | Potency [3] > 46 µM | Potency [4] > 46 µM | outcome [14] | outcome [5] | Potency [15] | Potency [18] | Potency [16]

O=c1cccc2n1C[C@@H]1C[C@H]2CN2CCCC[C@H]12
active: Potency [17] 1.26 µM
inactive: Potency [3] > 46 µM | Potency [4] > 46 µM | outcome [14] | outcome [5] | Potency [15]

COc1ccc(OC)c([C@@H](O)[C@H](C)NC(C)(C)C)c1
inactive: activity change, negative = inhibition [1] 8.72% | outcome [2] | Potency [3] > 20.6 µM | activation [19] 0.127%

CCCCCCn1c(O)c(C=Nc2c(C)n(C)n(-c3ccccc3)c2=O)c(=O)[nH]c1=O
inactive: activity change, negative = inhibition [1] -18.8% | outcome [2] | Potency [3] > 20.6 µM

CCCC[N+]1(C)[C@@H]2CC(OC(=O)[C@@H](CO)c3ccccc3)C[C@H]1[C@H]1O[C@H]12 (stereo partly specified)
inactive: Potency [17] | outcome [2] | Potency [3] > 46 µM | Potency [4] > 46 µM | outcome [14] | outcome [5] | Potency [20] | outcome [21] | Potency [9] | outcome [10] | outcome [23] | outcome [11] | outcome [12] | outcome [13]
active: Potency [22] 0.141 µM | Potency [8] 0.562 µM
